High-throughput results deposited in PubChem BioAssay by National Center for Advancing Translational Sciences (NCATS).
This is a sample that favours compounds with a hit; in the whole collection about 1.2% have one here.
Mm-Cpn inhibitor = inhibitors of Methanococcus maripaludis chaperonin TRiC (MmCpn) | purified Mm-Cpn ATPase, ADP Transcreener TR-FRET | 330,000 tested, 0.031% active | Potency, µM (top dose mostly 76.9 µM), most hits filed as inhibitors; also: nearly all actives have a fitted effect of over 80% in size
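ATP (10 uM final) was added to archaeal chaperonin (25 nM final) after 10 min exposure to test compound at 37°C; after 30 min further incubation, ADP was detected by competitive TR-FRET.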
RXFP1 ag = activates the human relaxin receptor RXFP1 | 370,000 tested, 0.3% active | HEK293T-RXFP1 cAMP TR-FRET, 30 min; response scale: percent of porcine relaxin response, buffer zero | Potency, µM (top dose mostly 57.5 µM), usual class: activators | AID 2676 | Q9HBX9; also: nearly all actives have a fitted effect of over 60% in size
Target sequence (Q9HBX9 whole entry, looked up): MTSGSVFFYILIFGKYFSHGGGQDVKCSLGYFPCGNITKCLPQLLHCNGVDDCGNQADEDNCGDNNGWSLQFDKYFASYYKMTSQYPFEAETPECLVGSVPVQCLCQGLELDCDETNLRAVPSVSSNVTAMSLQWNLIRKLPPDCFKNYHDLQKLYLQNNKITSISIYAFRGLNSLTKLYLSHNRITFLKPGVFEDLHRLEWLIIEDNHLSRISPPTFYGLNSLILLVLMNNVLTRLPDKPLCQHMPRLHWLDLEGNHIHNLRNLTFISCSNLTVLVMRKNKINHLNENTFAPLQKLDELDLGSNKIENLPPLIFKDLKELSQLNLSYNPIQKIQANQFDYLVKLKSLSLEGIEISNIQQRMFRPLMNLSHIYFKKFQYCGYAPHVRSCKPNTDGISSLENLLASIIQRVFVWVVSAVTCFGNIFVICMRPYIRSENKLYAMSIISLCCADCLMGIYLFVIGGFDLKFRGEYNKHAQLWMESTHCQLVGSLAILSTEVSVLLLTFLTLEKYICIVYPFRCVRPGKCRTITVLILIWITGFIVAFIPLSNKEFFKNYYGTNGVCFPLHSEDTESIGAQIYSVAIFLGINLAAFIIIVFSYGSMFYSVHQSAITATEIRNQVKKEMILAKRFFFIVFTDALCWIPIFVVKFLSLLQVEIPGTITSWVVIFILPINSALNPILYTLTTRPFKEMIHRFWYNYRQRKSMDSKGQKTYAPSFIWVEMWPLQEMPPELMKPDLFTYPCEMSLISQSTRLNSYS
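cAMP rise read by TR-FRET after 30 min, 37C compound exposure (up to 58 uM) in RXFP1-transfected HEK293 cells with Ro 20174 present. EC50 from Hill-equation fits, with 29 nM porcine relaxin as 100% and buffer as basal.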
RXFP1 antagonist = RXFP1 (human) relaxin receptor antagonism; Q9HBX9; activity change, negative = inhibition, % at 57.5 µM; AID 1259400; 350,000 tested, 0.59% active; HEK293-RXFP1, relaxin-stimulated cAMP HTRF, 30 min; hits give low values;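 active = activity change of -60% or lower, but not beyond a set lower limit; inconclusive = change between -60% and -40%, or beyond the set limit; inactive = change above -40%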
gsp agonist = activates gsp, the McCune-Albright syndrome mutation | gsp mutant cells, cAMP HTRF, 30 min | Potency, µM (series often up to 76.9 µM), usual class: activators | 340,000 tested, 0.13% active | AID 624287; active = well fitted activation curve with a large enough effect; inconclusive = small, poorly fitted or top-dose-only effect, or another doubt; inactive = no such curve, though single readings can be large or run the other way; cell line not stated here;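 also: phosphodiesterase inhibitor Ro 20-1724 added with compounds to block cAMP breakdown; nearly all actives have a fitted effect of over 60% in size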
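Cells stably selected in G418 were plated at 2000/well, grown 16-24 hr, then given compounds in DMSO with the PDE inhibitor […] (300 uM solution added) for 30 min at 37C; cAMP was read by HTRF.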
gsp antag = antagonists of gsp mutant (McCune-Albright syndrome); gsp-mutant cells, cAMP HTRF, 30 min; Potency, µM (titrated, usually from 76.9 µM), usual class: inhibitors; 340,000 tested, 0.4% active; calls by dose curve; cell line not stated here;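 also: intracellular cAMP measured with PDE inhibitor Ro 20-1724 present during compound exposure; nearly all actives have a fitted effect of over 65% in size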
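Cells, 2000/well, grown 16–24 h in DMEM 10% FBS with 0.5 mg/ml G418, then compounds plus […] (300 uM addition stock), 30 min at 37C. cAMP read by HTRF (cAMP-d2 and anti-cAMP antibody-K in lysis buffer) after 30 min RT.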
CCT modulator = modulators of cytosolic chaperonin (CCT/TRiC) activity; purified chaperonin ATPase assay, HTRF ADP detection, 30 min; activity change, % (no concentration beside the values), hits read low; 360,000 tested, 0.3% active; in the data active = activity change below about -30%
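TRiC at 40 or 20 nM final (batch-dependent) in 30 mM Tris pH 7.4, 100 mM KCl, 5 mM MgCl2, 1 mM DTT, with compound at single 76 uM and 10 uM ATP, 30 min at 37 deg C. ADP detected by HTRF Transcreener, 665/615 ratio.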
Hits are given with their value; i = inactive; ? = inconclusive; nt = no result given; [ ] = dose if it differs, or a comment. Unless noted, calls follow the shape of the dose curve; as a rule, active = well fitted curve in the direction sought with a large enough effect; inconclusive = small, poorly fitted or top-dose-only effect, or another doubt; inactive = no such curve, though single readings can be large; an effect the other way counts as inactive or inconclusive.

SMILES	Mm-Cpn inhibitor	RXFP1 ag	RXFP1 antagonist	gsp agonist	gsp antag	CCT modulator
Cn1c(=O)c([N+](=O)[O-])c(NCc2ccccc2)c2ccccc21	i	i	i	i	i	-56
Cc1ccc(-c2nnc3ccc(SC(C)C(=O)O)nn23)cc1 (stereo not given)	i	?	nt	10µM	i	i
CC1Cc2ccccc2N1S(=O)(=O)c1cccc(C(=O)N2CCCCC2)c1 (stereo not given)	i	i	i	i[15.4 µM]	i	i
COc1cc(NC(=O)c2ccc(-c3nc(CSc4ccccc4)c(C)o3)cc2)cc(OC)c1	nt	i	i	nt	nt	nt
Cc1c(Cl)cccc1NC(=O)NC1CCCCC1	i	i	i	i	i	-40
COc1ccc(-c2nc3ccccc3n3c(-c4cccc(C)c4)c4c(=O)n(C)c(=O)n(C)c4c23)cc1OC	nt	i	i	nt	nt	nt
Cc1nn(C(=O)c2ccccc2)c(C)c1Sc1ccc(Cl)cc1	nt	i	i	nt	nt	nt
O=C(COc1ccccc1)N1CCN(c2nnc(-c3ccccc3)c3ccccc23)CC1	i	i	i	i	?	i
CCCc1nnc(SCC(=O)O)n1/N=C/c1ccc2c(c1)OCO2	i	i	i	i	i	-63
Cc1ccc(NC(=O)c2cnn(-c3ccccc3)c2NC(=O)c2ccco2)cc1C	i	i	i	i	i	-39
Cc1ccc(CC#N)c(-c2c(CC#N)ccc(C)c2C)c1C	nt	nt	i	?	nt	i
N#Cc1ccc(NC(=O)COCc2cc(-c3ccc(F)cc3)on2)cc1	nt	i	i	nt	nt	nt
CC(C)C(=O)NC(=O)COC(=O)/C=C/c1cccs1	i	i	i	i[15.4 µM]	i	i
CC(C(=O)NC1CC1)c1ncc(C(F)(F)F)cc1Cl (stereo not given)	i	i	i	i[15.4 µM]	i	i
CC1CCc2c(sc3nc(-c4cc5cc(Br)ccc5oc4=O)[nH]c(=O)c23)C1 (stereo not given)	nt	i	i	nt	nt	nt
CSCCC(NC(=O)/C(=C\c1ccco1)NC(=O)c1ccco1)C(=O)O (stereo not given)	i	i	i	i	i	i
CC(=O)c1ccc(N=Nc2ccc(C)cc2)cc1	i	i	i	i	i	i
CS(=O)(=O)c1ccc(C(=O)OCC(=O)NCc2cccs2)cc1[N+](=O)[O-]	i	nt	-101.4	i[15.4 µM]	i	i
CCn1c(=O)c(CCC(=O)N2CCN(c3ccccn3)CC2)c(C)c2c(C)nn(-c3cccc(C)c3)c21	i	i	-103	i	i	-35
Cc1ccc(C)c(-n2c3nc(=O)[nH]c(=O)c-3cc3c(C)nn(-c4ccccc4)c32)c1	nt	i	nt	nt	nt	nt
CCN(C(=O)COC(=O)c1cc(-c2ccccc2)nc2ccc(Br)cc12)C1CCS(=O)(=O)C1 (stereo not given)	?	25µM	i	i[15.4 µM]	?	i
O=C1NC(=Nc2ccc(O)cc2)S/C1=C/c1ccco1	i	i	-61	i	i	i
CCOC(=O)c1cnc(-n2nc(C)cc2C)nc1NCc1ccccc1	i	i	i	i	35.5µM	i
COC(=O)c1ccc2nc(C)cc(Nc3ccccc3C)c2c1	i	i	nt	i	i	i
CCCN(c1ccc(C(C)C)cc1)S(=O)(=O)c1ccc2c(c1)CCN2C(=O)CC	nt	i	nt	nt	nt	nt
SMILES	Mm-Cpn inhibitor	RXFP1 ag	RXFP1 antagonist	gsp agonist	gsp antag	CCT modulator
C[C@]12CCC(=O)C=C1CC[C@H]1[C@@H]3CC[C@](O)(C(=O)CO)[C@@]3(C)C[C@H](O)[C@@]12F	nt	nt	i	nt	nt	nt
O=C(CCS(=O)(=O)c1ccccc1)Nc1nc2cc3c(cc2s1)OCO3	i	i	i	i	50µM	i
Cc1ccc(NC(=O)c2c(C)oc3ccc(O)c(CN4CCCC4)c23)c(C)c1	nt	i	i	nt	nt	nt
Cn1c(SCc2cccc([N+](=O)[O-])c2)nc2c(c1=O)SCC2	i	i	i	i	35µM	i
Cc1cc(C)nc(N/N=C/c2ccccc2)n1	i	i	i	i	i	i
O=c1[nH]c(SCc2n[nH]c(=S)n2-c2ccccc2)nc2sc3c(c12)CCC3	i	i	-67	i	i	i
Cc1ccc(C2=N/C(=C\c3ccc(F)cc3)C(=O)N2)cc1	i	i	i	i	i	-44
CCc1ccc(NC(=O)C2CCN(S(=O)(=O)c3c(C)noc3/C=C\c3ccc(OC)cc3)CC2)cc1	nt	i	i	nt	nt	nt
O=[N+]([O-])c1ccc(NN=Cc2cccc(O)c2)nc1	nt	nt	i	i	i	i
CN1C[C@H]2c3ccccc3Oc3ccc(Cl)cc3[C@@H]2C1	nt	nt	i	nt	nt	nt
Cc1ccc(-n2[nH]c(C)c(/C=N/Nc3ccc([N+](=O)[O-])cc3[N+](=O)[O-])c2=O)cc1	i	i	-74	?	32µM	i
N#Cc1cc([N+](=O)[O-])ccc1N1CCN(c2ccccc2O)CC1	i	i	i	i[15.4 µM]	?	i
NC(=S)n1[nH]c(-c2ccc([N+](=O)[O-])cc2)c(N=Nc2cccc(Cl)c2)c1=O	i	i	i	i	25.1µM	i
CCC(C)NCCCOc1ccc(Cl)cc1C(C)(C)C (stereo not given)	i	i	i	i	i	i
O=C(O)c1ccccc1C(=O)c1ccc(N2CCOCC2)c([N+](=O)[O-])c1	i	i	-69	i	i	i
CCC(C)Sc1oc(-c2ccco2)nc1S(=O)(=O)c1ccc(Cl)cc1 (stereo not given)	nt	i	i	nt	nt	nt
Cc1cc(C(=O)COC(=O)c2ccc(NC(=O)CC#N)cc2)c(C)n1CC(F)(F)F	nt	nt	i	i	nt	i
CC1CC(=O)NN=C1c1ccc(NCC(C)(C)NCC(O)COc2cc(Cl)ccc2C#N)cc1 (stereo not given)	nt	nt	i	nt	nt	nt
COc1ccc(/C(C)=C/C(=O)O)c(OC)c1	nt	nt	i	nt	nt	nt
CC(=O)N1c2c(cc(Br)cc2S(=O)(=O)NCc2ccc(C)cc2)CC1C (stereo not given)	i	i	i	i[15.4 µM]	35.5µM	i
CCC(C(=O)O)c1ccc(N2Cc3ccccc3C2=O)cc1 (stereo not given)	nt	nt	i	nt	nt	nt
Cc1ccc(-c2cc(C(=O)OC3CCOC3=O)c3ccccc3n2)c(C)c1 (stereo not given)	i	i	i	i[15.4 µM]	i	i
S=c1[nH]nc(-c2ccc3ccccc3n2)n1-c1ccccc1	i	i	i	?	i	-69
Oc1ccc(/C=N/Nc2nc(-c3ccc(Cl)cc3)cc(C(F)(F)F)n2)cc1	i	i	-61	i	?	i
O=C(Oc1ccc(N2C(=O)CCC2=O)cc1)c1ccccc1Cl	i	i	nt	i	i	i
CCn1c(SCC(=O)N2CCCC2)nc2c1c(=O)n(C)c(=O)n2C	i	i	i	8.9µM	i	i
Cc1ccc(SCC(=O)Nc2cc([N+](=O)[O-])ccc2O)cc1	i	i	i	i[15.4 µM]	50µM	i
COc1ccc(-c2nc3sc(CCNC(=O)c4ccccc4C)c(C)n3n2)cc1	nt	i	nt	nt	nt	nt
Cc1ccc(C(=O)NCCOC23CC4CC(CC(C4)C2)C3)cc1	i	i	i	i	i	i
